From PubChem BioAssay (EPA / NIEHS)
Inconclusive results are not listed. Active and inactive are the calls of the source. Rule for the calls, unless noted: active = hit-call score of the fitted dose curve at least 0.9, where 1 is the maximum; inactive = score below 0.9.

Tests used:
[1] = biological target: Transcription factor Sp1 (Homo sapiens) (UniProt P08047); assay: ATG_Sp1_CIS: Attagene CIS-FACTORIAL HepG2 Assay for human Specificity Protein 1 (Sp1) (AID 2282961); settings: HepG2 Sp1 cis-reporter transcription, actives raise or lower the signal
Transcription factor Sp1 (Homo sapiens), sequence (P08047 whole entry, looked up): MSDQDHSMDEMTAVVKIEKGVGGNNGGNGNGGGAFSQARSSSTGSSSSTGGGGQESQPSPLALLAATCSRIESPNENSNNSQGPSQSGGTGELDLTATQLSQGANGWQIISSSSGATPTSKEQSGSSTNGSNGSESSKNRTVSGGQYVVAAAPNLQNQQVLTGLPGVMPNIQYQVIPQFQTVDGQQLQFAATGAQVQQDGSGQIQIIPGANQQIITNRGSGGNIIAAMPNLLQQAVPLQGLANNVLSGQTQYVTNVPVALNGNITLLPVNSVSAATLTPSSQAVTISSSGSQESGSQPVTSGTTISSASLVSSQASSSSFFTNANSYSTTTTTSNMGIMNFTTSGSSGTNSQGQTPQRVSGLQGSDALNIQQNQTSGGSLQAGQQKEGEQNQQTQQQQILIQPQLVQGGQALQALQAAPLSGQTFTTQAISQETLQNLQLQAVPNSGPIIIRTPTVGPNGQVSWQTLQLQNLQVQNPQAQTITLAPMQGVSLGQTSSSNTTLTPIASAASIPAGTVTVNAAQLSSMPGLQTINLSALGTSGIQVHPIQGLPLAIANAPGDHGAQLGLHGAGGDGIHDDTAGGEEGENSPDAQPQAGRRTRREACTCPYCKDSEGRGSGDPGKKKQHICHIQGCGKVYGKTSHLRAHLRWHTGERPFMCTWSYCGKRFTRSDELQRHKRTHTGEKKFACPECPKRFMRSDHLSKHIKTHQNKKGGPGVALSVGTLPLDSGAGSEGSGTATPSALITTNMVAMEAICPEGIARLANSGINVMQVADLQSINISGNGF
In short: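 Transient MRTU-transfected HepG2, 24 h compound exposure. Total RNA → oligo(dT) RT → PCR of reporter → 6-FAM primer extension → HpaI digest → CE. Endpoint fitted both directions vs DMSO.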

[2] = ATG_SREBP_CIS: Attagene CIS-FACTORIAL HepG2 Assay for human Sterol Regulatory Element Binding (SREBP) (AID 2282962); settings: HepG2 Attagene cis-factorial SREBP reporter, mRNA; actives raise or lower the signal
In short: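 HepG2 cells transiently transfected with multiplexed cis-element reporter units report endogenous transcription factor activity. After 24 h of chemical exposure, reporter mRNA was quantified by RT-PCR, 6-FAM labelling, HpaI digestion and capillary electrophoresis; bidirectional fits used DMSO as baseline.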

[3] = biological target: Signal transducer and activator of transcription 3 (Homo sapiens) (UniProt P40763); assay: ATG_STAT3_CIS: Attagene CIS-FACTORIAL HepG2 Assay for human Signal Transducer and Activator of Transcription 3 (STAT3) (AID 2282963); settings: HepG2, Attagene cis-factorial STAT3 reporter transcription; actives raise or lower the signal
Signal transducer and activator of transcription 3 (Homo sapiens), sequence (P40763 whole entry, looked up): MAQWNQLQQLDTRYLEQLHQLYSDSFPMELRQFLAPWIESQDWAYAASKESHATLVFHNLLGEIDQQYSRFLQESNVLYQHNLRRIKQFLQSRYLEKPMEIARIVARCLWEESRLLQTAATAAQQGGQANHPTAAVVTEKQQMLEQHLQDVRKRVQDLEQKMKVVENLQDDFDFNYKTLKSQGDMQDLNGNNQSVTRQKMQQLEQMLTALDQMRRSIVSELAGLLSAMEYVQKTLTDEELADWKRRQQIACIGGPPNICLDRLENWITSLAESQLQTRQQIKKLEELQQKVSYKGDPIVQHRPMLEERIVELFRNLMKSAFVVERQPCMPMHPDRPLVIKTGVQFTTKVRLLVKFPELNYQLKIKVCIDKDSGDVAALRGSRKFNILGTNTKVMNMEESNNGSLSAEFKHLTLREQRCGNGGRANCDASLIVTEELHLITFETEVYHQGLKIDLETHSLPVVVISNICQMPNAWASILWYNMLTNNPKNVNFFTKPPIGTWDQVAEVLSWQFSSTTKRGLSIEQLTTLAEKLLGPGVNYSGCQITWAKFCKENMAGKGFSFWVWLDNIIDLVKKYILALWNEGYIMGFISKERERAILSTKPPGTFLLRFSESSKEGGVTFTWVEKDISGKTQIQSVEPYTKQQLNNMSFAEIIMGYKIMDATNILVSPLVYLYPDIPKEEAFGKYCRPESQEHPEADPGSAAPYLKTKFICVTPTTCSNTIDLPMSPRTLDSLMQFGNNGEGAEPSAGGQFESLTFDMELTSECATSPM
In short: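 Transcript-level reporter assay. HepG2 transient MRTU transfection, 24 h exposure, fluorescence detection after RT-PCR and CE; DMSO baseline.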

[4] = ATG_TA_CIS: Attagene CIS-FACTORIAL HepG2 Assay for human TA Basal Promoter (AID 2282964); settings: HepG2 Attagene CIS-factorial TA basal promoter reporter; actives raise or lower the signal
In short: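 Cis-factorial format in HepG2: reporters report endogenous factors, not chimeric Gal4 fusions. After 24 h treatment, reporter transcripts were measured by RT-PCR-capillary electrophoresis fluorescence, analysed bidirectionally versus DMSO.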

[5] = ATG_TCF_b_cat_CIS: Attagene CIS-FACTORIAL HepG2 Assay for human T-Cell-Factor with beta-catenin (TCF/b-cat) (AID 2282965); settings: HepG2 TCF/beta-catenin cis-reporter transcription, actives raise or lower the signal
In short: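 HepG2 cells transiently transfected with multiple cis-promoter-regulated reporter transcription units, so endogenous transcription factor activity is measured. Reporter mRNA read 24 hours after dosing by RT-PCR, fluorescent labelling and capillary electrophoresis; bidirectional fitting against DMSO.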

[6] = ATG_TAL_CIS: Attagene CIS-FACTORIAL HepG2 Assay for human TAL Basal Promoter (AID 2282966); settings: HepG2 Attagene cis-factorial TAL promoter reporter; actives raise or lower the signal;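 note: background control endpoint measuring basal TAL promoter reporter mRNA not a specific factor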
In short: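 HepG2 cells were transiently transfected with promoter-driven multiplexed reporter units and dosed for 24 h. Reporter mRNA was measured by RT-PCR with capillary electrophoresis fluorescence; bidirectional fits used DMSO as baseline, serving as a background control.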

[7] = biological target: Estrogen receptor (Homo sapiens) (UniProt P03372); assay: ATG_ERa_TRANS: Attagene TRANS-FACTORIAL HepG2 Assay for human Estrogen Receptor alpha (ERa) (AID 2282970; active = hit-call score of the fitted dose curve at least 0.9, where 1 is the maximum); settings: HepG2 Attagene TRANS ERa GAL4 reporter, mRNA
Estrogen receptor (Homo sapiens), sequence (P03372 whole entry, looked up, the tested form may be a part): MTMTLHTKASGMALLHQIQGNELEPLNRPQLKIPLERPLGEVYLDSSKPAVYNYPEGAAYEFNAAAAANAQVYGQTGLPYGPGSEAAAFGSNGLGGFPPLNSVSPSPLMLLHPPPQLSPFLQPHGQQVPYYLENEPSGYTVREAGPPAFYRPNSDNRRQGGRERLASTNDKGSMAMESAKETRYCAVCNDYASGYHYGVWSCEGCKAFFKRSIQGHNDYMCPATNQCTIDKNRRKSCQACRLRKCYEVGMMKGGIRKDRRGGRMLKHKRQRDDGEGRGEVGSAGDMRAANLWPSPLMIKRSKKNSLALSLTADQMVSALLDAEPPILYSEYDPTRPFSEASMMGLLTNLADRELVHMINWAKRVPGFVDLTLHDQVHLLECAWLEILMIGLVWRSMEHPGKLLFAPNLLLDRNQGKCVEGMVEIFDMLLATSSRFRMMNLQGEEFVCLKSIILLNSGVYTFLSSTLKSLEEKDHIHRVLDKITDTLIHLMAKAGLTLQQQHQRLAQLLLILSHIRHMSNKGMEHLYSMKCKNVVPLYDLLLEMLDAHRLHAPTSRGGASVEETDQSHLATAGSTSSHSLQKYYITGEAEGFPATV
In short: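 HepG2 cells transiently transfected with multiplexed GAL4-UAS reporter units; ERa activity read via exogenous chimeric NR-Gal4 protein. After 24 hour compound exposure, reporter mRNA measured by RT-PCR with 6-FAM labelling and capillary electrophoresis; gain-of-signal fitted relative to DMSO.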

[8] = ATG_VDRE_CIS: Attagene CIS-FACTORIAL HepG2 Assay for human Vitamin D Receptor Element (VDRE) (AID 2282968); settings: HepG2 VDRE cis-reporter transcription, actives raise or lower the signal
In short: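 RT-PCR/CE readout of reporter mRNA; HepG2, transient transfection, 24 h dosing; DMSO baseline; bidirectional analysis.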

[9] = ATG_TGFb_CIS: Attagene CIS-FACTORIAL HepG2 Assay for human Transforming Growth Factor (TGF) (AID 2282967); settings: HepG2 Attagene CIS TGFb reporter, mRNA transcription; actives raise or lower the signal
In short: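 Multiplexed cis-reporter HepG2 system, 24 h treatment; mRNA induction read by fluorescence after RT-PCR and CE; DMSO negative control, bidirectional curve fitting.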

[10] = biological target: Nuclear receptor subfamily 1 group I member 3 (Homo sapiens) (UniProt Q14994); assay: ATG_CAR_TRANS: Attagene TRANS-FACTORIAL HepG2 Assay for human Constitutive Androstane Receptor (CAR) (AID 2282969; active = hit-call score of the fitted dose curve at least 0.9, where 1 is the maximum;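 note: activators raise reporter mRNA above DMSO so AC50 marks induction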); settings: HepG2 Attagene TRANS-FACTORIAL CAR reporter
Nuclear receptor subfamily 1 group I member 3 (Homo sapiens), sequence (Q14994 whole entry, looked up, the tested form may be a part): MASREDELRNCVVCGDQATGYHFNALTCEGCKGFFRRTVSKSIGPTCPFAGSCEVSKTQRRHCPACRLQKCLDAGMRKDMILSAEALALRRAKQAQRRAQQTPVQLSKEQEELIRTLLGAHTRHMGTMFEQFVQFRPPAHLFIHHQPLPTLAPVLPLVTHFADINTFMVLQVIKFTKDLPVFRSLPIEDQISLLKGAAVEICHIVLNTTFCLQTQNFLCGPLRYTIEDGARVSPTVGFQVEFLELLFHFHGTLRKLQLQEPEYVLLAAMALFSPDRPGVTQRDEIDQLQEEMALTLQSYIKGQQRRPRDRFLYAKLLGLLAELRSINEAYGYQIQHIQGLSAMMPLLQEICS
In short: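 HepG2 cells transiently transfected with multiplexed GAL4-UAS reporter units expressing chimeric NR-Gal4 proteins; compound exposure 24 h. Reporter mRNA measured by RT-PCR, 6-FAM labelling, HpaI digestion and capillary electrophoresis; gain-of-signal fitted against DMSO baseline.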

Measured: AC50

Cc1cc(=O)[nH]o1
not listed: [8] | [9] | [10]
inactive: all other assays above

CCCCC(CC)CO[N+](=O)[O-] (centres undefined)
active: [8] 143 µM
not listed: [7] | [9] | [10]
inactive: all other assays above

Clc1ccc(COC(Cn2ccnc2)c2ccc(Cl)cc2Cl)cc1 (centres undefined)
not listed: [8]
inactive: all other assays above

Nc1ccc(Cl)cc1C(=O)c1ccccc1
active: [4] 21.8 µM | [5] 39.6 µM | [8] 16.6 µM | [7] 3.63 µM
not listed: [10]
inactive: all other assays above

CCOP(=O)(CN(CCO)CCO)OCC
not listed: [6] | [7] | [10]
inactive: all other assays above

CC(C)(OO)c1ccccc1
active: [7] 100 µM
not listed: [9] | [10]
inactive: all other assays above

Cc1ccc2ccccc2c1C
not listed: [8]
inactive: all other assays above

COc1ccccc1OC
not listed: [9] | [10]
inactive: all other assays above

Nc1cccc2ccccc12
active: [2] 170 µM
not listed: [8] | [10]
inactive: all other assays above

COc1ccc(OC)c(C=O)c1
not listed: [7] | [9] | [10]
inactive: all other assays above

BrCCBr
active: [7] 27.5 µM
not listed: [9]
inactive: all other assays above

CCC(=O)C(CC(C)N(C)C)(c1ccccc1)c1ccccc1 (centres undefined)
active: [2] 14.2 µM
not listed: [8] | [10]
inactive: all other assays above

Oc1ccc(-c2ccccc2)cc1
active: [1] 147 µM | [8] 83.2 µM
inactive: [2] | [3] | [4] | [5] | [9]

N#CCc1ccc(Cl)cc1
not listed: [9] | [10]
inactive: all other assays above

CN(C)N=O
not listed: [7] | [9]
inactive: all other assays above

NC(=O)O
not listed: [9]
inactive: all other assays above

Cn1sc(Cl)cc1=O
not listed: [9] | [10]
inactive: all other assays above

CC(=O)C=C(C)C
not listed: [10]
inactive: all other assays above

CCOP(=S)(OCC)SCCS(=O)(=O)CC
not listed: [8] | [9] | [10]
inactive: all other assays above

CCCCCCCCCl
not listed: [7] | [9] | [10]
inactive: all other assays above

C[C@H]1CCCC(=O)CCC/C=C/c2cc(O)cc(O)c2C(=O)O1
active: [7] 0.00409 µM
not listed: [8] | [10]
inactive: all other assays above

CCCCOCCOC(C)=O
inactive: [1] | [2] | [3] | [4] | [5] | [9]

O=C(Cl)c1ccc(Cl)cc1
not listed: [8] | [10]
inactive: all other assays above

C=CC#N
not listed: [8] | [10]
inactive: all other assays above

C=C(C)C(=O)[O][Sn]([CH2]CCC)([CH2]CCC)[CH2]CCC
active: [4] 0.591 µM
not listed: [8] | [10]
inactive: all other assays above

C[C@H]1O[C@@H](O[C@H]2[C@@H](O)C[C@H](O[C@H]3[C@@H](O)C[C@H](O[C@H]4CC[C@@]5(C)[C@H](CC[C@@H]6[C@@H]5CC[C@]5(C)[C@@H](C7=CC(=O)OC7)CC[C@]65O)C4)O[C@@H]3C)O[C@@H]2C)C[C@H](O)[C@@H]1O
active: [1] 3.3 µM | [2] 7.83 µM | [3] 0.196 µM | [6] 0.0564 µM
not listed: [10]
inactive: all other assays above

CN(CCCC(=O)c1cccnc1)N=O
not listed: [6] | [7]
inactive: all other assays above

O=C(Nc1ccc2[nH]ccc2c1)c1cc2cc(F)ccc2n1Cc1cccc(F)c1
active: [1] 14.7 µM | [4] 14 µM | [8] 11 µM
not listed: [5]
inactive: all other assays above

O=[N+]([O-])c1ccc2c3c(cccc13)CC2
active: [9] 0.0823 µM
not listed: [5] | [8] | [10]
inactive: all other assays above

ClC(Cl)=C(Cl)C(Cl)=C(Cl)Cl
active: [1] 160 µM | [2] 156 µM
inactive: [3] | [4] | [9] | [7]

ClC1(Cl)C2(Cl)C3(Cl)C4(Cl)C(Cl)(Cl)C5(Cl)C3(Cl)C1(Cl)C5(Cl)C24Cl (centres undefined)
inactive: [1] | [2] | [3] | [4] | [6] | [8]

C1CCC(NC2CCCCC2)CC1
active: [7] 59.7 µM
not listed: [6] | [10]
inactive: all other assays above

CN(C)P(=O)(N(C)C)N(C)C
not listed: [5] | [9] | [10]
inactive: all other assays above

C=CC(=O)OCCCCCC(C)C
not listed: [5] | [7] | [10]
inactive: all other assays above

O=C1CCCN1
not listed: [6] | [7] | [8]
inactive: all other assays above

O=C1C(Cl)=C(Cl)C(=O)c2ccccc21
inactive: [1] | [2] | [3] | [4] | [5] | [7]

CC(C)CCCCCCOC(=O)c1ccccc1C(=O)OCCCCCCC(C)C
inactive: [1] | [2] | [3] | [4] | [8] | [10]

Clc1ccc(C2(Cn3cncn3)CC(Br)CO2)c(Cl)c1 (centres undefined)
active: [2] 8.75 µM | [8] 6.89 µM | [7] 6.86 µM
not listed: [5] | [10]
inactive: all other assays above

O=Cc1cccc(Oc2ccccc2)c1
active: [7] 26.6 µM
not listed: [5] | [6]
inactive: all other assays above

N#CN=C(N)N
not listed: [6] | [10]
inactive: all other assays above

ClCc1cccnc1
active: [1] 30.8 µM | [9] 63.2 µM | [8] 48.3 µM
not listed: [6]
inactive: all other assays above

COc1cc2c(cc1OC)[C@@]13CCN4CC5=CCO[C@H]6CC(=O)N2[C@H]1[C@H]6[C@H]5C[C@H]43
not listed: [6] | [8] | [10]
inactive: all other assays above

COC(=O)Cc1ccccc1
not listed: [5] | [7]
inactive: all other assays above

CCN1CCC2(CC1)COc1cc3c(cc12)N(C(=O)c1ccc(-c2ccc(-c4nnc(C)o4)cc2C)cc1)CC3
active: [5] 6.25 µM
not listed: [6]
inactive: all other assays above

C=CC(=O)N(C)C
inactive: [1] | [2] | [3] | [4] | [5] | [8]

CC(C)c1cccc(C(C)C)c1O
not listed: [5] | [6]
inactive: all other assays above

CCC(C)(C)c1ccc(O)c(C(C)(C)CC)c1
active: [8] 15.9 µM | [10] 33.4 µM | [7] 33.4 µM
not listed: [5]
inactive: all other assays above

ClCC(Cl)CCl
inactive: [1] | [2] | [3] | [4] | [6] | [9]

NC(=S)Nc1ccccc1
active: [7] 64.2 µM
not listed: [5] | [10]
inactive: all other assays above

CCOP(=S)(OCC)SCSP(=S)(OCC)OCC
active: [7] 3.88 µM
not listed: [5] | [8]
inactive: all other assays above

CCOP(OCC)OCC
inactive: [1] | [2] | [3] | [4] | [6] | [10]

OCC(O)CCl (centres undefined)
inactive: [1] | [2] | [3] | [4] | [8]

CC(=O)OC(c1ccccc1)C(Cl)(Cl)Cl (centres undefined)
active: [7] 34.8 µM
not listed: [5] | [6] | [10]
inactive: all other assays above

c1cc[c]([Hg][c]2ccccc2)cc1
active: [1] 24.5 µM | [8] 27.3 µM
not listed: [6] | [10]
inactive: all other assays above

O=CC=O
not listed: [6] | [8] | [10]
inactive: all other assays above

CC(C)(c1ccccc1)c1ccc(O)c(C(C)(C)c2ccccc2)c1
active: [1] 7.78 µM | [2] 4.24 µM | [7] 5.55 µM
not listed: [6] | [8]
inactive: all other assays above

CNC(=O)O/N=C/C(C)(C)S(C)=O (centres undefined)
not listed: [5] | [6]
inactive: all other assays above
